# GPT2 inh: inhibitors of human GPT2 alanine aminotransferase; Q8TD30; Recombinant GPT2, coupled pyruvate oxidase/HRP Amplex Red fluorescence; Potency, µM (top dose mostly 57.7 µM), usual class: inhibitors; actives 0.25% (n = 100,000); AID 1671188; further: nearly all actives have a fitted effect of over 60% in size
#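 Fluorescence of coupled pyruvate oxidase/HRP/Amplex Red system (50uM Amplex, 30 min, dark) reports pyruvate formed by GPT2. Enzyme reaction: 10ng/uL GPT2, 2mM L-alanine, 250uM a-KG, 30 min room temperature, pH 7.5; 50uM AOA control.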
# hNpr1 antagonist: antagonists of human natriuretic peptide receptor Npr1; P16066; HEK293 hNpr1 GloSensor cGMP, ANP-stimulated luminescence; Potency, µM (titrated, usually from 46.3 µM), usual class: inhibitors; actives 1.6% (n = 76,000); AID 1347048; calls by dose curve; further: nearly all actives have a fitted effect of over 60% in size
#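 Compound pre-incubated 30 min at room temperature on GloSensor-loaded HEK293 cells stably carrying hNpr1 and the pGS-40F cGMP biosensor. Stimulation uses hNppA at 0.1 nM final; luminescence is taken at baseline and 20 min post-agonist.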
# NIH3T3 tox: NIH 3T3 cell cytotoxicity; actives 4.3% (n = 94,000); Potency, µM (doses to about 96.7 µM), most hits filed as inhibitors; NIH 3T3 viability, CellTiter-Glo ATP luminescence, 48-72 h; further: nearly all actives have a fitted effect of over 55% in size
#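 Luminescent ATP readout (CellTiter-Glo, 10 min RT) after 48 or 72 hr compound exposure of NIH 3T3 cells seeded at 400 cells/well in 1536-well format; quantitative HTS.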
# FLuc inh: inhibitors of firefly (Photinus pyralis) luciferase. P08659. Potency, µM (doses to about 115 µM), most hits filed as inhibitors. purified P. pyralis luciferase, luminescence, biochemical. actives 2.5% (n = 76,000); further: nearly all actives have a fitted effect of over 65% in size
# Target sequence (P08659 whole entry, looked up): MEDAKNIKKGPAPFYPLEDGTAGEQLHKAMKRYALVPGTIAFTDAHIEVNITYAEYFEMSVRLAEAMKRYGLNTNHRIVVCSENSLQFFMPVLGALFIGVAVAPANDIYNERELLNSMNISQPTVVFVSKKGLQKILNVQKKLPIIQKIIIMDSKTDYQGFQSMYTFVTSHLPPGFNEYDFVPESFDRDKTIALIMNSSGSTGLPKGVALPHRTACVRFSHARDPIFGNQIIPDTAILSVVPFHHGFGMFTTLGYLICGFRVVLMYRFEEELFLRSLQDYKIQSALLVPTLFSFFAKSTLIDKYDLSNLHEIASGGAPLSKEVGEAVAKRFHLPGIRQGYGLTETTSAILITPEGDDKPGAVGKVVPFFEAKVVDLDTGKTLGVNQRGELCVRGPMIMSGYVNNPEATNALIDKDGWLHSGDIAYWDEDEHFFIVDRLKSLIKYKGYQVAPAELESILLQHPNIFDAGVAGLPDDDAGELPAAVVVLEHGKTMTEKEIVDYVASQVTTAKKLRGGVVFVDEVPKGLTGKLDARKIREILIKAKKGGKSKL
#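 Luminescence read by CCD imager after adding enzyme (10nM final) to wells holding compound, titrated in qHTS. Substrates 10uM each D-luciferin and ATP; buffer 50mM Tris acetate pH 7.5, 10mM Mg acetate, Tween-20, BSA.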
# HEK293 tox: cytotoxic compounds in HEK 293 cells; actives 6.6% (n = 94,000); HEK 293 viability, ATP luminescence (CellTiter-Glo), 48-72 h; Potency, µM (titrated, usually from 115 µM), most hits filed as inhibitors; further: nearly all actives have a fitted effect of over 60% in size
#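 HEK 293 cells at 250 cells/well were exposed to compounds by pintool transfer for 48 or 72 hr at 37 degree Celsius, 5% CO2. Viability was read as ATP-coupled luminescence with CellTiter-Glo after 10 min at room temperature.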
# Npr1 antag conf: confirmation of human Npr1 natriuretic peptide receptor antagonists; AID 1347044; Potency, µM (highest dose often 57.6 µM), most hits filed as inhibitors; shares compounds with hNpr1 antagonist; actives 76% (n = 1,400); HEK293 hNpr1 cGMP GloSensor luminescence, ANP-stimulated; calls by dose curve; further: nearly all actives have a fitted effect of over 70% in size
# NPR2 antag: antagonizes human Npr2, subtype selectivity check. AID 1347046. HEK293 hNpr2 GloSensor cGMP luminescence, CNP-stimulated. Potency, µM (titrated, usually from 57.6 µM), actives largely listed as inhibitors. actives 67% (n = 1,400). shares compounds with hNpr1 antagonist; calls by dose curve; further: nearly all actives have a fitted effect of over 70% in size
# FLuc inh counter: counter-screen for Npr1 antagonists: firefly luciferase inhibitors | actives 0.7% (n = 1,400) | Potency, µM (series often up to 57.6 µM), actives largely listed as inhibitors | shares compounds with hNpr1 antagonist | purified FLuc enzyme, luminescence, Km substrate
# GloSensor ctrl: counter-screen for Npr1 antagonists: GloSensor control cell line; shares compounds with hNpr1 antagonist; HEK293 GloSensor cGMP, SNP-stimulated, luminescence; Potency, µM (titrated, usually from 57.6 µM), usual class: inhibitors; actives 69% (n = 1,400); calls by dose curve; further: nearly all actives have a fitted effect of over 70% in size
# Hits are given with their value; i = inactive; ? = inconclusive; nt = no result given. This is a sample that favours compounds with a hit; in the whole collection about 10% have one here. Unless noted, the call rests on the fitted dose curve; in most records, active means well fitted curve in the direction sought with a large enough effect; inconclusive means small, poorly fitted or top-dose-only effect, or another doubt; inactive means no such curve, though single readings can be large; an effect the other way counts as inactive or inconclusive.
SMILES,GPT2 inh,hNpr1 antagonist,NIH3T3 tox,FLuc inh,HEK293 tox,Npr1 antag conf,NPR2 antag,FLuc inh counter,GloSensor ctrl
Cc1nn2c(c1-c1ccccc1C(N)=O)N(CCCc1ccccc1)CCC2,i,1.1µM,11µM,i,11µM,2.8µM,?,i,3.5µM
COc1cccc(NC(=O)Cc2c[nH]c3ncc(-c4cccnc4OC)cc23)c1,?,?,28µM,i,50µM,40µM,?,i,?
O=C(CCCc1c[nH]c2ccccc12)N1CCC(c2noc(COc3ccc(F)cc3)n2)CC1,i,11µM,?,i,?,22µM,24µM,i,17µM
CN(Cc1ccccc1)C(=O)c1ccc2c(c1)NC(C)(COc1cccnc1)CO2 (stereo not drawn),i,32µM,i,i,?,31µM,31µM,i,22µM
O=C(NCC(F)(F)F)c1cn2cc(-c3cccc(C(F)(F)F)c3)sc2n1,i,nt,?,nt,?,nt,nt,nt,nt
O=C(Nc1cccc(Cl)c1)c1cc2n(n1)CC(c1ccc3c(c1)OCO3)OC2 (stereo not drawn),i,i,?,i,?,nt,nt,nt,nt
COc1ccc(C(=O)N[C@H]2CO[C@H]3[C@@H]2OC[C@H]3OC(=O)Nc2ccccc2)cc1,i,32µM,?,i,63µM,40µM,35µM,i,35µM
COC(=O)N1CCCCC(NC(=O)CCCc2nc(-c3ccccc3C)no2)C1 (stereo not drawn),?,13µM,?,i,35µM,17µM,19µM,i,19µM
O=C1NC2(CCN(Cc3ccsc3)C2)OCc2ccccc21 (stereo not drawn),i,i,i,i,i,nt,nt,nt,nt
COC(=O)[C@@H]1Cc2ncn(Cc3ccc(Cl)cc3)c2CN1Cc1cccc(C#N)c1,i,?,?,i,63µM,?,?,i,?
COc1ccc2nc3n(c2c1)[C@@H](CNCc1ccc2c(c1)OCO2)COC3,?,32µM,?,i,?,40µM,40µM,i,40µM
CCc1cc(N(C)Cc2noc(C3CC3)n2)n2nc(C)c(C)c2n1,i,i,?,i,?,nt,nt,nt,nt
CCn1cc(CN(C)C(=O)CN2C(=O)C3(CCCCC3)C2c2ccccc2)c(C)n1 (stereo not drawn),i,nt,i,nt,i,nt,nt,nt,nt
O=C(NCC1CCCCC1)C1CCCCN1Cc1ccc(-c2ccsc2)cc1 (stereo not drawn),i,nt,?,nt,?,nt,nt,nt,nt
O=C(Nc1ccc(Oc2ccccc2)cc1)O[C@@H]1CO[C@H]2[C@@H]1OC[C@@H]2NC(=O)c1ccc(C(F)(F)F)cc1,?,11µM,?,i,?,22µM,14µM,i,15µM
COc1ccc(CN2C(=O)[C@@H]3C[C@@H](CN3C(C)C)Oc3ccccc32)cc1,i,i,i,i,i,nt,nt,nt,nt
O=C(NCCc1ccc(Cl)cc1)c1nc(-c2ccsc2)c2ccccn12,i,i,i,i,i,nt,nt,nt,nt
COc1ccc(C(=O)N2CCC3(CC2)CC(=O)Nc2ccccc2O3)cc1,?,13µM,i,i,i,22µM,22µM,i,22µM
Cc1cc2c(Nc3cccnc3)nc(-c3c(C)noc3C)cc2[nH]1,i,i,?,i,?,nt,nt,nt,nt
COc1ccc(N2CCN(C(=O)Nc3nc(C)ns3)CC2(C)C)cc1,i,7.9µM,?,i,10µM,12µM,15µM,i,8.6µM
CC(=O)O[C@H]1CC(C)(C)CC2[C@]13CO[C@@]21CCC2[C@@]4(C)CC[C@H](O[C@@H]5OC[C@H](O[C@@H]6O[C@H](CO)[C@@H](O)[C@H](O)[C@H]6O[C@@H]6OC[C@@H](O)[C@H](O)[C@H]6O)[C@H](O)[C@H]5O[C@@H]5O[C@H](CO)[C@@H](O)[C@H](O)[C@H]5O)[C@@](C)(CO)C4CC[C@@]2(C)[C@]1(C)C[C@H]3O (stereo partly drawn),i,nt,nt,nt,nt,nt,nt,nt,nt
Cc1ccc(SCCN(C)c2cc(C3CC(O)C3)nc(N)n2)cc1 (stereo not drawn),i,13µM,?,i,28µM,24µM,22µM,i,22µM
O=C(c1ccc(F)cc1)N1CCCC(n2cc(-c3nc(-c4ccccc4)no3)nn2)C1 (stereo not drawn),i,?,?,?,?,24.3µM,24.3µM,?,24.3µM
Cc1cc2cc(-c3c(C)noc3C)nc(-c3ccc([S+](C)(=O)[O-])cc3)c2o1,i,i,?,i,i,nt,nt,nt,nt
CCc1ccc(NC(=O)c2cc3n(n2)CC(c2ccc(Cl)cc2)OC3)cc1 (stereo not drawn),i,11.2µM,?,i,?,21.7µM,?,i,?
SMILES,GPT2 inh,hNpr1 antagonist,NIH3T3 tox,FLuc inh,HEK293 tox,Npr1 antag conf,NPR2 antag,FLuc inh counter,GloSensor ctrl
COc1cccc(CNC(=O)Cn2c(-c3ccccc3)nc(C)cc2=O)c1,i,i,i,i,?,nt,nt,nt,nt
Cc1cc(C)cc(-c2ccc(CN3CCCC3C(=O)NCCCc3ccccc3)cc2)c1 (stereo not drawn),i,nt,?,nt,?,nt,nt,nt,nt
COc1ccc2cc(C(=O)N3CCC4(CC3)CC(C(=O)N3CCOCC3)N(C)C4)[nH]c2c1 (stereo not drawn),i,i,i,i,i,nt,nt,nt,nt
COc1ccc(CC(=O)N2CCC(Cc3nc(-c4ccccc4)no3)CC2)cc1,i,7.1µM,11µM,i,14µM,9.7µM,12µM,i,11µM
N#CC1CCN(C(=O)C2CCCCN2Cc2ccc(-c3ccsc3)cc2)CC1 (stereo not drawn),i,nt,?,nt,?,nt,nt,nt,nt
COC[C@@H]1CN(C(=O)c2cc3ccccc3[nH]2)C[C@H]1c1ccccn1,i,i,i,i,?,nt,nt,nt,nt
COc1ccc(CC(=O)NC2CCN(CCn3nc4n(c3=O)CCCC4)C2)cc1 (stereo not drawn),nt,nt,i,nt,i,nt,nt,nt,nt
Cc1ccc2nc3n(c2c1)[C@@H](CNCc1ccc2c(c1)OCO2)COC3,i,25µM,?,i,?,35µM,35µM,i,31µM
CCc1cc(=O)n(CC(=O)N2CCN(c3ccccc3OC)CC2)c(-c2ccccc2)n1,i,i,?,i,39.8µM,?,i,i,i
COc1cccc(NC(=O)C2CCCN(Cc3ccncc3)CCC(=O)NCC2)c1 (stereo not drawn),i,i,i,i,i,nt,nt,nt,nt
Cc1cc(C(=O)N2CCC(F)(c3nc(-c4ccncc4)no3)CC2)n(C)n1,i,11µM,i,i,?,27µM,31µM,i,27µM
COCCNC(=O)CNC(=O)c1cccc(-c2ccc(C(F)(F)F)cc2)c1,i,nt,?,nt,?,nt,nt,nt,nt
O=C(C1CCC1)N1CCC(n2cc(-c3nc(-c4ccccc4)no3)nn2)CC1,i,?,?,i,?,24µM,24µM,i,22µM

# Bioassay records: PubChem, National Center for Advancing Translational Sciences (NCATS)
